This is an account of results in PubChem BioAssay (NCATS).

Inconclusive results are not listed. Unmarked numbers belong to inactive results. The source made the active and inactive calls. Calls come from the whole dose curve; as a rule, active = well fitted curve in the direction sought with a large enough effect; inconclusive = small, poorly fitted or top-dose-only effect, or another doubt; inactive = no such curve, though single readings can be large; an effect the other way counts as inactive or inconclusive.

Assay [1] in a line: BET inhibitor-based combinations targeting novel dependencies in MECOM-rearranged (r) AML: SET-2 cell line (AID 2202231).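 For viability: plate controls were DMSO treated cells for no effect and wells without cells for full effect.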 Note: nearly all actives have a fitted effect of over 35% in size. The following applies: SET-2 AML cells viability, CellTiter-Glo luminescence, 48 h; viability: stronger effect = lower value, concentration not given here. The method, boiled down: (§1)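 Each compound was tested at eleven concentrations on cells seeded at 500/well. After two days' incubation, ATP-based luminescence reported viability; responses relative to DMSO and blank wells yielded AUC and cell-line-centred Z-AUC.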
(In ATP-based viability assays light output follows the ATP content of the culture.)

Assay [2] is described as follows: BET inhibitor-based combinations targeting novel dependencies in MECOM-rearranged (r) AML: OCI-AML3 cell line (AID 2202232).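 For viability (% of control): series mostly up to about 46 µM; plate controls were DMSO vehicle wells for no effect and wells without cells for full effect.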 Note: nearly all actives have a fitted effect of over 35% in size. As to conditions: Potency: OCI-AML3 viability. The method, boiled down:
as §1

Assay [3] can be described thus: BET inhibitor-based combinations targeting novel dependencies in MECOM-rearranged (r) AML: HNT-34 cell line (AID 2202234).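 For viability (% of control): plate controls were vehicle wells for no effect and cell-free wells for full effect.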 Note: nearly all actives have a fitted effect of over 35% in size. The method, boiled down:
(§2)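 First, 500 cells per well were seeded; next, drugs were pinned as 11-point doses; then plates sat 48 hr in the incubator; finally CellTiter-Glo was added and luminescence read, with AUC and Z-AUC computed.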

Assay [4] in a line: BET inhibitor-based combinations targeting novel dependencies in MECOM-rearranged (r) AML: UCSD-AML1 cell line (AID 2202235).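 For viability (% of control): series mostly up to about 46 µM; plate controls were DMSO vehicle wells for no effect and blank wells for full effect.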 Note: nearly all actives have a fitted effect of over 40% in size. The method, boiled down:
as §2

Assay [5] is described as follows: BET inhibitor-based combinations targeting novel dependencies in MECOM-rearranged (r) AML: AML-191 cell line (AID 2202236; note: nearly all actives have a fitted effect of over 35% in size;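 for viability (% of control): plate controls were vehicle wells for no effect and wells without cells for full effect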). The method, boiled down:
as §1

The nature of assay [6]: BET inhibitor-based combinations targeting novel dependencies in MECOM-rearranged (r) AML: AML-194 cell line (AID 2202237; note: nearly all actives have a fitted effect of over 40% in size;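 for viability (% of control): plate controls were vehicle wells for no effect and wells without cells for full effect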). The method, boiled down:
as §1

Assay [7] can be described thus: BET inhibitor-based combinations targeting novel dependencies in MECOM-rearranged (r) AML: MV-4-11 cell line (AID 2202233). Note: nearly all actives have a fitted effect of over 45% in size. The method, boiled down:
as §2
Potency is the fitted concentration of half-maximal effect.

`N=C1CCCN1Cc1[nH]c(=O)[nH]c(=O)c1Cl`: the viability in assay [1] is 111%. Moreover, the Potency result in assay [2], in assay [3], in assay [4], in assay [5] and in assay [6] was “inactive” in each case.
With `O=C1Cc2cc(C(=O)NC3C[C@H]4CC[C@@H](C3)N4S(=O)(=O)CC3CCN(CCCC(F)(F)F)CC3)c(Cl)cc2N1` (some centres undefined), in assay [1], the viability is 107%. For the same molecule, the Potency entry in assay [2], in assay [3], in assay [5] and in assay [6] was “inactive” each time.
On to `C=CCN1C[C@H](C(=O)N(CCCN(C)C)C(=O)NCC)CC2c3cccc4[nH]cc(c34)C[C@H]21` (some centres undefined), for which, in assay [1], the viability is 115%. In assay [2], the Potency was 10.5 µM (active). The Potency result in assay [3], in assay [4], in assay [5] and in assay [6] was “inactive” each time.
For `O=C(/C=C/c1ccc(/C=C/C(=O)Nc2ccc(C3=NCCN3)cc2)cc1)Nc1ccc(C2=NCCN2)cc1`, the viability in assay [1] was 113%. Moreover, the viability (% of control) in assay [2] is 117% [at 5.12 µM]; in assay [3], 109% [at 5.12 µM]; in assay [4], 115% [at 5.12 µM]; in assay [6], 108% [at 5.12 µM].
With `O=C(Cc1ccccc1)Nc1nnc(CCSCCc2nnc(NC(=O)Cc3ccccc3)s2)s1`, the Potency is 9.34 µM (active) in assay [1] and 0.468 µM (active) in assay [2]. Besides, the Potency entry in assay [3] and in assay [6] was “inactive” in each case.
With `O=C(Nc1cc(Oc2cc(F)c(NC(=O)C3(C(=O)Nc4ccc(F)cc4)CC3)cc2F)ccn1)C1CC1`, the Potency in assay [1] was 11.8 µM (active); in assay [2] it was 11.8 µM (active); in assay [3], 7.42 µM (active); in assay [4] it was 14.8 µM (active); in assay [5], 16.6 µM (active); in assay [6], 14.8 µM (active).
Turning to `Nc1ccc(F)cc1NC(=O)c1ccc(CNC(=O)/C=C/c2cccnc2)cc1`, the Potency in assay [1] is 13.2 µM (active); in assay [2] it was 4.17 µM (active); in assay [3], 4.17 µM (active); in assay [4], 5.25 µM (active); in assay [5], 16.6 µM (active); in assay [6] it was 14.8 µM (active).
Turning to `COc1cc([C@@H](CC(=O)O)c2ccc(C)c(CN3C[C@@H](C)Oc4ccccc4S3(=O)=O)c2)cc2nnn(C)c12`, the viability in assay [1] is 67.3%. Also, the Potency entry in assay [2], in assay [3], in assay [4], in assay [5] and in assay [6] was “inactive” each time.
As for `CC(=O)N[C@H]1CSSC[C@@H](C(N)=O)NC(=O)[C@H](C(C)C)NC(=O)[C@H](C)NC(=O)[C@H](Cc2cnc[nH]2)NC1=O`, the viability in assay [1] is 113%. The Potency entry in assay [2], in assay [3], in assay [4], in assay [5] and in assay [6] was “inactive” throughout.
Regarding `CO[C@@]12[C@H](COC(N)=O)C3=C(C(=O)C(C)=C(N)C3=O)N1C[C@@H]1N[C@@H]12`, the viability in assay [1] was 95%. Moreover, the Potency entry in assay [2], in assay [3], in assay [4], in assay [5] and in assay [6] was “inactive” each time.
For `COc1ccnc(CS(=O)c2nc3ccc(OC(F)F)cc3[nH]2)c1OC` (centres undefined), the viability in assay [1] was 114%. The Potency in assay [2] is 23.5 µM (active). The Potency result in assay [3], in assay [4], in assay [5] and in assay [6] was “inactive” each time.
On to `O=C(Nc1cccc(C(F)(F)F)c1)c1cccc2cc(Oc3cc(CO)ncn3)ccc12`, for which the viability in assay [1] was 103%. The Potency entry in assay [2], in assay [4], in assay [5] and in assay [6] was “inactive” each time.
On to `C#CCN(C)CC1=Cc2ccccc2Oc2ccccc21`, for which the viability in assay [1] is 106%. The Potency entry in assay [2], in assay [3], in assay [4] and in assay [6] was “inactive” in each case.
For `Cc1oc(=O)oc1CN1CCN(c2cc3c(cc2F)c(=O)c(C(=O)O)c2n3C(C)S2)CC1` (centres undefined), the viability in assay [1] is 116%. In addition, the Potency result in assay [2], in assay [3], in assay [4], in assay [5] and in assay [6] was “inactive” in each case.
Take `COc1ncc(Nc2ncc(C(C)N3CCN(S(C)(=O)=O)CC3)cc2-c2nc(C)nc(N)n2)cc1F` (centres undefined): the viability in assay [1] was 73.4%. The Potency in assay [2] is 0.662 µM (active). The Potency result in assay [3] and in assay [6] was “inactive” in each case.
Regarding `CCS(=O)(=O)N1CCC(C(C)n2c(C)c(C(=O)NCc3c(OC)cc(C)[nH]c3=O)c3ccccc32)CC1` (centres undefined), the viability in assay [1] was 108%. The Potency result in assay [2], in assay [3], in assay [4], in assay [5] and in assay [6] was “inactive” throughout.
`CCC(=C/[C@H](C)C/C=C/C(C)=C/[C@@H](C)C(=O)[C@@H](C)[C@H](O)[C@@H](C)C/C(C)=C/C(=O)O)/C=C/[C@@H]1OC(=O)C=C[C@@H]1C`: the Potency in assay [1] was 0.0074 µM (active); in assay [2], 0.0042 µM (active); in assay [3] it was 0.0037 µM (active); in assay [4] it was 0.0033 µM (active); in assay [5] it was 0.003 µM (active); in assay [6], 0.0019 µM (active).
For the molecule `CS[C@H]1SC[C@@H]2C(=O)N(C)[C@H](C(C)C)C(=O)OC[C@H](NC(=O)c3cnc4ccccc4n3)C(=O)N[C@H](C)C(=O)N(C)[C@H]1C(=O)N(C)[C@H](C(C)C)C(=O)OC[C@H](NC(=O)c1cnc3ccccc3n1)C(=O)N[C@H](C)C(=O)N2C`, the Potency in assay [1] was 0.0148 µM (active); in assay [2], 0.0047 µM (active); in assay [3], 0.0066 µM (active); in assay [4], 0.0053 µM (active); in assay [5], 0.0132 µM (active); in assay [6], 0.0132 µM (active).
Take `N#C/C(=C1/Nc2ccccc2S1)c1ccnc(OCc2ccc(CN3CCOCC3)cc2)n1`: the Potency was 20.9 µM (active) in assay [1], 14.8 µM (active) in assay [2], 16.6 µM (active) in assay [3] and 20.9 µM (active) in assay [6].
Take `CN(C)CC[C@H](CSc1ccccc1)Nc1ccc(S(=O)(=O)NC(=O)c2ccc(N3CCN(Cc4ccccc4-c4ccc(Cl)cc4)CC3)cc2)cc1[N+](=O)[O-]`: the Potency in assay [1] is 10.5 µM (active); in assay [7] it was 0.263 µM (active); in assay [4], 2.95 µM (active); in assay [5], 2.35 µM (active); in assay [6], 1.86 µM (active).

One may read the viability as a read-out of living cells in per cent, often relative to untreated cells.
